# Measured values: PubChem BioAssay (NCI)
# This is part of a sample that, as a whole, favours compounds with a hit. Of some 83,000 tested, about 20% had one in any assay.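 Cells were grown in 96-well plates and exposed to the test compound at a single concentration for 48 hours; results are reported as percent growth, with values below 10 considered active.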 Values without a mark were called inactive. Activity calls are given as the source filed them.
# Columns and labels:
# Test in all cases: NCI-60 one-dose screen, 48 h (100 = growth as untreated, 0 = no growth, -100 = all killed)
# Conditions in all cases: 10 µM unless noted
# [1] = system: EKVX NSCLC
# [2] = system: SN12C renal
# [3] = system: UO-31 renal
# [4] = system: ACHN renal
# [5] = system: CAKI-1 renal
# [6] = system: A498 renal
# [7] = system: CCRF-CEM leukemia
# [8] = system: MOLT-4 leukemia
# [9] = system: SR leukemia
# [10] = system: RPMI-8226 leukemia
# [11] = system: OVCAR-8 ovarian
# [12] = system: OVCAR-5 ovarian
# [13] = system: OVCAR-4 ovarian
# [14] = system: IGROV1 ovarian
# [15] = system: OVCAR-3 ovarian
# [16] = system: HS 578T breast
# [17] = system: T-47D breast
# [18] = system: SK-OV-3 ovarian
# [19] = system: NCI/ADR-RES ovarian
SMILES,growth [1],growth [2],growth [3],growth [4],growth [5],growth [6],growth [7],growth [8],growth [9],growth [10],growth [11],growth [12],growth [13],growth [14],growth [15],growth [16],growth [17],growth [18],growth [19]
CCOC(=O)c1sc(NCC(=O)Nc2cccc([N+](=O)[O-])c2)c(C(=O)OCC)c1C,-22.3% (active),-11.5% (active),-64.6% (active),-62.4% (active),-17.5% (active),-38% (active),7.16% (active),6.63% (active),19.3%,-31.6% (active),1.78% (active),-13.7% (active),-26% (active),-41% (active),-4.13% (active),-10.4% (active),-10.9% (active),–,–
CCOC(=O)c1c(Nc2ccccc2)nn2c(N)c(C#N)c(-c3ccc(OC)cc3)nc12,69.2%,86.6%,76.7%,38.5%,52.8%,75.5%,89.3%,94.7%,–,88.7%,66.1%,101%,35.9%,85.5%,101%,19.4%,61.3%,55.9%,73.3%
CN1CCc2c(sc3ncnc(N/N=C/c4ccc(Cl)c(Cl)c4)c23)C1,60.8%,81.2%,29.7%,-84.7% (active),10.6%,–,8.1% (active),26.6%,-22.8% (active),41.4%,31.8%,71.4%,20.9%,73.2%,71.5%,78.5%,90.4%,28.3%,29.6%
COc1ccc(/C=C2\SC(=Nc3cc(C)[nH]n3)NC2=O)cc1,91.5%,96%,75.3%,88.1%,83.4%,–,86.7%,94%,82%,88.2%,103%,90.3%,97.4%,97.3%,104%,91.4%,85.2%,85.7%,98.3%
CC1=C(C)C(=O)C(Nc2cccc(C(F)(F)F)c2)=C(Cl)C1=O,49.4%,87.6%,77.3%,-37.7% (active),92.7%,55.2%,5.9% (active),23.5%,25%,–,87.1%,100%,-80.4% (active),-7.2% (active),70.4%,87.6%,-39% (active),–,–
O=C1NC(=C(Cl)Cl)/C(=N/S(=O)(=O)N2CCCCC2CC2(C(F)(F)F)N=N2)N1 (stereo not drawn),59.2%,95.8%,18.2%,-48.9% (active),-65.4% (active),–,4.21% (active),-9.34% (active),-33.4% (active),-6.5% (active),17.6%,91.1%,-10.2% (active),-0.053% (active),-15.1% (active),52.2%,65.7%,136%,63.4%
Cc1ccc2ccc3ccc(C)nc3c2n1.Cc1ccc2ccc3ccc(C)nc3c2n1.Oc1c(Cl)cc(Cl)c2ccc(CN3CCCCC3)nc12.[Ru],-64.9% (active),-64.9% (active),-89.8% (active),–,-77.7% (active),-88.7% (active),-47.9% (active),-52.7% (active),–,-46% (active),-75.4% (active),-72% (active),-45.8% (active),-58.4% (active),–,-42.4% (active),-55.8% (active),-72.6% (active),-24.4% (active)
Fc1ccc(-c2cc3nc(C(Cl)Cl)nc(-c4ccc(Cl)cc4)n3n2)cc1,5.99% (active),53.3%,27.4%,–,-23.3% (active),-38.8% (active),56.8%,19.3%,3.51% (active),10.9%,19%,-4.91% (active),-9.93% (active),44.5%,-31.9% (active),8.56% (active),37.4%,–,20.3%
